Source: PubChem (Johns Hopkins Ion Channel Center)
KCNQ2 inh: KCNQ2 (rat) channel inhibition | CHO-K1 KCNQ2, FluxOR thallium flux, 20 min; hits give low values | 310,000 tested, 1.1% active | AID 2156 | B-score at 10 µM | O88943;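 active = fluorescence ratio B-score at most minus 3 library SDs, with starting brightness B-score within 2 library SDs, cut at about -5.5 in these data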
KCNQ2 enhance: potentiators of rat KCNQ2 potassium channel | O88943 | 310,000 tested, 0.54% active | CHO-K1 KCNQ2, FluxOR thallium flux fluorescence; hits give high values | B-score at 10 µM;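 active = fluorescence ratio B-score at least 3 SD of library B-scores, with initial fluorescence B-score within 3 of them, cut at about 5.3 in these data; same plate scores as AID 2156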;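 note: B-score of peak minus minimum over baseline fluorescence ratio after K+ and Tl+ stimulus; positive B-score means potentiation of KCNQ2 with more thallium influx and brighter signal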
Kir21 confirm: confirmation of mouse Kir2.1 potassium channel inhibitors | shares compounds with KCNQ2 enhance | AID 2032 | 2,300 tested, 41% active | Tl flux remaining, % of negative control (hits give low values), % at 10 µM | Kir2.1-expressing cells, FluxOR thallium flux fluorescence; hits give low values;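 active = Primary-screen hit whose thallium flux fell at least 3 control SD below untreated wells in both duplicates, with normal baseline fluorescence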
HEK293 Tl flux: counter-screen for Kir2.1 inhibitors: effect in parental HEK293 cells. shares compounds with KCNQ2 enhance. FluxOR thallium flux fluorescence; 0% = unstimulated blank wells. FluxOR signal as % of negative control (100 = no effect), % at 10 µM. 2,300 tested, 19% active. AID 2105;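 active = dye signal at least 3 control SD above or below untreated wells in both duplicates, raw fluorescence within 3, either direction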;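 note: percent is based on the flux ratio of peak minus minimum fluorescence over baseline F0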
CHO-K1 ctr: alters thallium flux in parental CHO-K1 cells, KCNQ2 counter-screen; activity increase over 3SD of controls, % at 10 µM; shares compounds with KCNQ2 enhance; AID 2282; FluxOR thallium flux fluorescence; zero = vehicle mean+3SD, 100% = vehicle-minus-blank window; 1,200 tested, 43% active;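 active = signal rise of at least 3 SD above the untreated control mean, in both duplicate wells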;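 note: counter screen of KCNQ2 potentiator hits so any rise reflects channel-independent effects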
KCNQ1 sel pot: selectivity of KCNQ2 potentiators: effect on human KCNQ1; CHO KCNQ1 stable, FluxOR thallium flux fluorescence; beyond 3SD, as % of vehicle-control signal; AID 2283; shares compounds with KCNQ2 enhance; 1,200 tested, 28% active; activation over 3SD threshold, % at 10 µM;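 active = fluorescence ratio rise of at least 3 SD of vehicle wells above their mean, in both replicate wells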
KCNQ2 pot conf: confirmation of rat KCNQ2 potassium channel potentiators. shares compounds with KCNQ2 enhance. CHO-KCNQ2 cells, FluxOR thallium flux fluorescence. potentiation, less the hit threshold, % at 10 µM. 1,200 tested, 68% active;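 active = fluorescence ratio rising 3 SD or more over the vehicle control mean in both replicates, plus primary screen hit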;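 note: peak minus minimum thallium fluorescence divided by baseline after K/Tl stimulus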
Kir2-1 sel: tests whether KCNQ2 potentiators also affect mouse Kir2.1. shares compounds with KCNQ2 enhance. HEK293 Kir2.1, FluxOR thallium flux fluorescence. activity over 3SD threshold, % at 10 µM. 1,200 tested, 2% active. AID 2345;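 active = fluorescence ratio rise of at least 3 SD above the vehicle-control mean, seen in both replicates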
KCNQ2 W236L MoA: potentiates the retigabine-insensitive rat KCNQ2 W236L mutant channel. shares compounds with KCNQ2 enhance. CHO KCNQ2-W236L, automated patch clamp current. current increase over 3SD of negative controls (%), hits give high values, % at 25 µM. 940 tested, 10% active;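 active = current increase at least 3 SD of the untreated controls above them in both duplicate recordings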
Target sequence (O88943 whole entry W236L, looked up): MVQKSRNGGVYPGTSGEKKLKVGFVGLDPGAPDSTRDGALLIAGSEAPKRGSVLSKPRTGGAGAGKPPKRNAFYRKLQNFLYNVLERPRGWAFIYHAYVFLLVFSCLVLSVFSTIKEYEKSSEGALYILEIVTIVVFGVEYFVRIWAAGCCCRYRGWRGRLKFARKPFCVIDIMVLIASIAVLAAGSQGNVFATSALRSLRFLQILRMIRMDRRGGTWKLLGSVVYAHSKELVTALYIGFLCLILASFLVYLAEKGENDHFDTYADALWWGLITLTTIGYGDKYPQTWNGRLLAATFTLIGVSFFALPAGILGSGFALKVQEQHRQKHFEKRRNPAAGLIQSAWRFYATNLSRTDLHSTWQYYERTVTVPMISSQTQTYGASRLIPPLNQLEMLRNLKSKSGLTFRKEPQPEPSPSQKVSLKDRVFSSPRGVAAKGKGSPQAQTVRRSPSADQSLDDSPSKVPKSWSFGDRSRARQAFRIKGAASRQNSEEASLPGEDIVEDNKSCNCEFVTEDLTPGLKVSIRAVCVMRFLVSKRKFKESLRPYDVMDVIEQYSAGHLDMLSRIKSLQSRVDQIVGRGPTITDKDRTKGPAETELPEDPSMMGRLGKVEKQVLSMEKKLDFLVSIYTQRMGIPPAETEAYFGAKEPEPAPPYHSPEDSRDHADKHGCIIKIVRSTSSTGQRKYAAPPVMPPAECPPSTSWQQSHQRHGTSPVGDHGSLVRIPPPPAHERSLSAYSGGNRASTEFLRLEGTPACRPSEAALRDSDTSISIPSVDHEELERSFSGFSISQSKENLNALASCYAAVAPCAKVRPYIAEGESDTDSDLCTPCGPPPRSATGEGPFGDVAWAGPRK
Hits are given with their value; i = inactive; nt = no result given. An excerpt weighted towards active compounds, which were near 1.6% of everything screened.

SMILES	KCNQ2 inh	KCNQ2 enhance	Kir21 confirm	HEK293 Tl flux	others
O=C(CN1C(=O)NC2(CCCC2)C1=O)Nc1ccc(F)c([N+](=O)[O-])c1	i	i	nt	nt
Cc1ccc(-n2nc3c(c2NC(=O)/C=C\c2ccc4c(c2)OCO4)CSC3)c(C)c1	i	nt	nt	nt
COc1ccc(OC)c(C(c2nnnn2Cc2ccco2)N2CCN(C)CC2)c1 (stereo not drawn)	i	nt	nt	nt
C=CCSc1nnc(NC(=O)c2cn(CC)c3nc(C)ccc3c2=O)s1	i	i	nt	nt
CCCCc1ccc(-c2ccc(C)cc2O)nc1	i	i	nt	nt
CC(=O)Nc1ccc(NC(=O)c2ccco2)cc1	i	i	nt	nt
CC(C)(C)c1ccc(C(=O)c2cn[nH]c2-c2ccccc2O)cc1	i	i	nt	nt
O=C(COc1ccc(Cl)cc1Cl)NN1C(=O)C2C3C=CC(C3)C2C1=O (stereo not drawn)	i	i	nt	nt
Cc1ccc(-c2csc(NC(=O)CN3CC(C)OC(C)C3)n2)cc1 (stereo not drawn)	i	i	nt	nt
Cc1ccc(NC(=O)c2sc(Cl)nc2-c2ccccc2)cc1	i	nt	nt	nt
CCCCN(C(=O)CCn1c(=O)oc2ccccc21)c1ccccc1	i	nt	49%	i
FC(F)(Cl)c1nnc2ccc(Cl)nn12	i	i	nt	nt
CC(C)c1ccc(NC(=O)CN2C(=O)NC3(CCCC3)C2=O)cc1	i	i	nt	nt
C=CCn1c(NCc2ccc(OC)cc2)nc2ccccc21	i	nt	nt	nt
Cc1cc(C(=O)NC2CCCN(Cc3ccccc3F)C2)n[nH]1 (stereo not drawn)	i	nt	nt	nt
CC(C)C(CCNC(=O)CN1C(=O)c2ccccc2C1=O)c1ccco1 (stereo not drawn)	i	nt	nt	nt
Cc1oc2cc([N+](=O)[O-])c(O)c([N+](=O)[O-])c2c1C(=O)c1ccc(Cl)cc1	i	7.9	i	144%	CHO-K1 ctr=88;KCNQ1 sel pot=i;KCNQ2 pot conf=14;Kir2-1 sel=i;KCNQ2 W236L MoA=10%
COc1cc(OC)cc(N(C(=O)CNC(=O)c2cccs2)C(C(=O)NCC2CCCO2)c2ccccc2)c1 (stereo not drawn)	i	i	nt	nt
CSc1nnc(NC(=O)c2nc(S(=O)(=O)Cc3ccccc3F)ncc2Cl)s1	i	10	nt	nt	CHO-K1 ctr=i;KCNQ1 sel pot=i;KCNQ2 pot conf=50;Kir2-1 sel=i;KCNQ2 W236L MoA=18%
CC(C)C[C@H](NC(=O)c1nc[nH]c1C(=O)N1CCN(C(=O)OC(C)(C)C)CC1)C(=O)OC(C)(C)C	i	nt	nt	nt
Cc1ccc(S(=O)(=O)NCCC(=O)N2CCC(Cc3ccccc3)CC2)cc1	i	5.3	i	i	CHO-K1 ctr=13;KCNQ1 sel pot=i;KCNQ2 pot conf=i;Kir2-1 sel=i;KCNQ2 W236L MoA=i
Cc1ccc(C2CC(=O)NC(SCc3ccccc3)=C2C#N)o1 (stereo not drawn)	i	nt	44%	i
COc1ccc(CCNCC(O)COc2ccc(OC)cc2C(C)(C)C)cc1 (stereo not drawn)	i	nt	56%	i
COc1ccc2[nH]c(=O)c(CN(C(=O)c3cccnc3)c3ccccc3C)cc2c1	i	nt	nt	nt
COc1ccc(NCc2cc(=O)oc3cc(NC(C)=O)ccc23)cc1	i	i	nt	nt
SMILES	KCNQ2 inh	KCNQ2 enhance	Kir21 confirm	HEK293 Tl flux	others
O=C1CN(S(=O)(=O)c2cccc(Cl)c2Cl)c2ccccc2N1	i	i	59%	i
O=C(/C=C/c1cccc(Br)c1)NC1CCN(Cc2ccccc2)CC1	i	nt	39%	i
CSCC[C@H](N)C(=O)N1CCC(C(=O)N[C@H](C(=O)NCc2ccccc2F)C(C)C)CC1	i	i	nt	nt
CCc1ccc(C2C(C#N)=C(N)C(C#N)(C#N)C3=CCC(C(C)(C)C)CC32)cc1 (stereo not drawn)	i	i	i	i
CC1(C)CC(=O)C2=C(C1)NC1=C(C(=O)c3ccccc31)C2c1cc([N+](=O)[O-])ccc1O (stereo not drawn)	i	nt	nt	nt
CC(C)C1CCN(C(=O)C2CCC(=O)N(CCc3ccc(Cl)cc3)C2)CC1 (stereo not drawn)	i	nt	nt	nt
COc1ccccc1CNC(=O)CCC1N=C2c3ccccc3N=C(SCC(=O)NCC3CCCO3)N2C1=O (stereo not drawn)	i	i	nt	nt
C[C@@H](C(=O)N1CCN(Cc2ccc3c(c2)OCO3)CC1)n1nnc2ccccc2c1=O	i	i	nt	nt
CCc1cc2c(nc1CC)CCN(CC/C(C)=N/OC[C@H]1O[C@H](c3ccccc3)C=C[C@@H]1Oc1ccc(OC)cc1)C2	i	nt	nt	nt
CC(/C=N/n1c(C2CCCCC2)n[nH]c1=S)=C\c1ccccc1	i	8.3	i	i	CHO-K1 ctr=92;KCNQ1 sel pot=23;KCNQ2 pot conf=i;Kir2-1 sel=i
Cc1ccc(NC(=S)NCc2cccs2)cc1	i	8.95	i	i	CHO-K1 ctr=i;KCNQ1 sel pot=i;KCNQ2 pot conf=13.9;Kir2-1 sel=i;KCNQ2 W236L MoA=i
Cc1c(C(=O)N2CCNCC2)oc2ccccc12	i	nt	nt	nt
Cc1c(NC2=NC3(CCCCC3)Cc3ccccc32)c(=O)n(-c2ccccc2)n1C	i	i	nt	nt
COc1cc(CN(C)C(C)C(=O)Nc2ccc([N+](=O)[O-])cc2Cl)ccc1OC(F)F (stereo not drawn)	i	nt	nt	nt
Cc1ccc(N(CC(=O)NCc2ccccc2)S(=O)(=O)c2c(C)noc2C)cc1	i	i	nt	nt
Cc1[nH]c2ccccc2c1C(=O)C(=O)NCc1cccs1	i	nt	nt	nt
CCC(C)c1ccc(NC(=O)c2ccco2)cc1 (stereo not drawn)	i	12	i	i	CHO-K1 ctr=26;KCNQ1 sel pot=i;KCNQ2 pot conf=38;Kir2-1 sel=i;KCNQ2 W236L MoA=i
O=c1cc(-c2ccccc2)nc2c(-c3ccccc3)c(C(F)(F)F)[nH]n12	i	23.1	i	366.0%	CHO-K1 ctr=6.8;KCNQ1 sel pot=i;KCNQ2 pot conf=94.1;Kir2-1 sel=i;KCNQ2 W236L MoA=i
O=C1NC2(CCCCCC2)C(=O)N1Cc1ccccc1	i	5.6	i	i	CHO-K1 ctr=i;KCNQ1 sel pot=i;KCNQ2 pot conf=i;Kir2-1 sel=i
O=C1[C@H]2[C@@H](c3ccc(F)cc3)N3C(=O)N(c4ccc(Br)cc4)C(=O)[C@@]3(Cc3ccccc3)[C@H]2C(=O)N1C1CCCCC1	i	i	nt	nt
CCC1CCCCN1CCCNC(=O)Cn1c(=O)c2cccn2c2cccnc21 (stereo not drawn)	i	i	nt	nt
Cc1noc(/C=C/c2cccs2)c1S(=O)(=O)N1CCC(C(=O)NCCCN2CCCC(C)C2)CC1 (stereo not drawn)	i	i	nt	nt
Cc1cc2cc(C(c3nnnn3C(C)(C)C)N(Cc3ccco3)CC3CCCO3)c(=O)[nH]c2cc1C (stereo not drawn)	i	i	nt	nt
Cc1ccc(S(=O)(=O)N2CCOC2CNC(=O)C(=O)NCc2ccncc2)cc1 (stereo not drawn)	i	nt	nt	nt
Cc1ccccc1C(=O)c1cccn1CC(=O)NCC(C)c1ccccc1 (stereo not drawn)	i	i	65.5%	i
SMILES	KCNQ2 inh	KCNQ2 enhance	Kir21 confirm	HEK293 Tl flux	others
O=C(C1CCCN(Cc2ccc([N+](=O)[O-])cc2)C1)N1CCCCC1 (stereo not drawn)	i	i	nt	nt
O=C1CSC(c2ccccc2F)N1c1cc(Cl)ccc1O (stereo not drawn)	i	i	i	i
Cc1nn(Cc2ccccc2)c(Cl)c1C(=O)OCC#N	i	i	nt	nt
Cc1ccc(C)c(N2CCN(C(=O)Cn3cccc3)CC2)c1	i	i	nt	nt
Cc1oncc1C(=O)N1CCCC(CO)(Cc2ccc(F)cc2F)C1 (stereo not drawn)	i	nt	nt	nt
Clc1cccc(CSc2nccn2-c2ccccc2)c1	i	nt	64%	i
COc1cc(CNCc2ccccn2)ccc1OCc1ccc(Cl)cc1Cl	i	nt	26%	i
CCOc1cccc(NC(=O)C2CC(=O)N(C)C(=Nc3cccc(F)c3)S2)c1 (stereo not drawn)	i	6.5	i	i	CHO-K1 ctr=i;KCNQ1 sel pot=i;KCNQ2 pot conf=i;Kir2-1 sel=i
COc1cc(/C=N\NC(=O)C(C)(C)O)ccc1OC/C=C/c1ccccc1	i	nt	nt	nt
